# Rows were chosen to be rich in hits. Some 3.2% of all compounds tested hit in one or more screens of this group.
# FBPA coupling cs – qHTS Assay for Inhibitors of Fructose-1,6-bisphosphate Aldolase from Giardia Lamblia: Coupling assay counterscreen | coupling enzyme system counterscreen, AmpLite Red fluorescence | activity change, negative = inhibition, % at 58.2 µM, hits read low | 290,000 compounds, 0.67% hits; in the data active means activity change below about -30%
#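 Activity here indicates interference with the coupling reaction, not aldolase inhibition. Compounds at 57.5 uM final met coupling enzymes for 10 min at RT; substrate and AmpLite Red detection followed, with a 525/598 nm fluorescence read after 20 min.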
# GALK inh – qHTS Assay for Inhibitors of Human Galactokinase (GALK). Potency, µM (top dose mostly 57.5 µM), inactives show at the highest dose activity change, negative = inhibition, usual class: inhibitors. Purified GALK, Kinase-Glo residual ATP luminescence. AID 1868, 2009. 270,000 compounds, 0.007% hits; further: potency means the concentration at half of the fitted maximal effect
#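 Galactose (100 uM) and ATP (35 uM) were turned over by 5 nM GALK for 1 h at RT. Kinase-Glo Plus then converted the remaining ATP into a luminescent signal.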
# VDR inhibitor – Inhibitors of the vitamin D receptor (VDR): qHTS; Vitamin D3 receptor (Homo sapiens), P11473; VDR-SRC2-3 peptide fluorescence polarization, 2 h; Potency, µM, for inactives: max response, negative = inhibition, hits mostly inhibitors; 400,000 compounds, 0.93% hits; further: potency means the concentration at half of the fitted maximal effect
#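 Measured by FP: displacement of SRC2-3 coactivator peptide from VDR by library compounds, following a two-hour ambient incubation.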
# PLK1 PBD inh – qHTS for Inhibitors of PLK1-PDB (polo-like kinase 1 - polo-box domain): Primary Screen; Potency, µM, without a hit: max response, negative = inhibition, hits mostly inhibitors; Plk1 PBD binding of FITC phosphopeptide, fluorescence polarization; 360,000 compounds, 2.8% hits; Serine/threonine-protein kinase PLK1 (Homo sapiens), P53350; further: potency means the concentration at half of the fitted maximal effect; series mostly up to about 57 µM; nearly all actives have a fitted effect of over 65% in size
# USP1-UAF1 inh – Inhibitors of USP1/UAF1: Primary Screen. Ubiquitin carboxyl-terminal hydrolase 1 (Homo sapiens), O94782. recombinant USP1/UAF1, Ub-Rhodamine cleavage fluorescence. Potency, µM (highest dose often 57.1 µM), without a hit: at the top dose activity change, negative = inhibition, most hits filed as inhibitors. 390,000 compounds, 0.23% hits. AID 743255, 2014; further: potency means the concentration at half of the fitted maximal effect; nearly all actives have a fitted effect of over 60% in size
# Target sequence (O94782 whole entry, looked up): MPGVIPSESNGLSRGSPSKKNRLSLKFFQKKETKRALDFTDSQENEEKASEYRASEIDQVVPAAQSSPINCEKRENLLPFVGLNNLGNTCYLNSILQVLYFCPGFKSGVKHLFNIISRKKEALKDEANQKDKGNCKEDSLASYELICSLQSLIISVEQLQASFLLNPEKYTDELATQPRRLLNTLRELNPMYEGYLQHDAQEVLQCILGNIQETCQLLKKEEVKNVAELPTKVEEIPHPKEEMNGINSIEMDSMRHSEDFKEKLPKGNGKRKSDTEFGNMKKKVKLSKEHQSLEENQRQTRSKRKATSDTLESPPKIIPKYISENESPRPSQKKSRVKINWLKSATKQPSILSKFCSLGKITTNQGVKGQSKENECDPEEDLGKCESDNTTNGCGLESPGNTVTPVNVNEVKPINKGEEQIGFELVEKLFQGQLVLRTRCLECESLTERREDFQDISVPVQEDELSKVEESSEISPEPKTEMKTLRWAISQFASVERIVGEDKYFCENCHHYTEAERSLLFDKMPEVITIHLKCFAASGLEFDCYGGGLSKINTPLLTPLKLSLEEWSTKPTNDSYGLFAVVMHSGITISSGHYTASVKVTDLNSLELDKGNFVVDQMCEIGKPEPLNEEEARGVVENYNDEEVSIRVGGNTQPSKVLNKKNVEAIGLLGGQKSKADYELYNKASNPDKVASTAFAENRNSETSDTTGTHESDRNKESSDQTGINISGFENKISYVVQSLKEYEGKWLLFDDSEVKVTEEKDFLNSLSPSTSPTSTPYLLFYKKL
#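 1 nM enzyme complex + cpd, 15 min RT; start with Ub-Rho 150nM final; kinetic fluorescence ex 480/em 540, 6 reads q60 s. Buffer 50mM HEPES pH 7.8, 0.5mM EDTA, 0.1 mg/ml BSA, 1mM TCEP, 0.01% Tween-20.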
# USP2a block – qHTS Assay for Inhibitors of Ubiquitin-specific Protease USP2a Using CHOP2 as the Reporter | 330,000 compounds, 0.01% hits | USP2 core, Ub-CHOP2 coupled fluorogenic reporter, 485/531 | Potency, µM (highest dose often 38.3 µM), for inactives: at the highest dose activity change, negative = inhibition, most hits filed as inhibitors;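 further: potency means the concentration at half of the fitted maximal effect; plate controls were DMSO wells for no effect and full inhibition by NEM control for full effect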
#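 Deubiquitinase activity read as fluorescence (485/531 nm) after Ub-CHOP2 cleavage activates the enterokinase reporter on its substrate; USP2 core 10nM, Ub-CHOP2 and substrate 25nM each, 30min compound preincubation then 60min RT; data normalized to NEM, curves fitted.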
# The depositor's hits bear a star; ? = inconclusive; . = not tested or not shown; ! = not active in a repeat. Unless noted, the call rests on the fitted dose curve; in most records, active means well fitted curve in the direction sought with a large enough effect; inconclusive means small, poorly fitted or top-dose-only effect, or another doubt; inactive means no such curve, though single readings can be large; an effect the other way counts as inactive or inconclusive. Unless noted, on the % scale 0 is the no-effect control and ±100 the full control effect.
SMILES,FBPA coupling cs,GALK inh,VDR inhibitor,PLK1 PBD inh,USP1-UAF1 inh,USP2a block
COc1ccc(/C=C2/SC(=S)N(CCC(=O)O)C2=O)cc1,17,0%,-9%,-7%,-8%,4%
COc1cccc(-c2[nH]nc3c2C(c2ccsc2)C(C#N)=C(N)O3)c1 (centres undefined),-12,3%,-22%,?,?,1%
COc1ccc(NC(=O)c2cc(S(=O)(=O)N3CCCCCC3)cn2C)c(OC)c1,.,.,13%,.,-28%,.
COc1ccc(C(=O)CCS(=O)(=O)c2ccc(C)cc2)cc1OC,5,-2%,?,12µM*,-24%,-1%
CC(C)CC(=O)Nc1ncc([N+](=O)[O-])s1,-1,5%,-26%,11µM*,-20%,1%
COc1cccc(CNC(=O)[C@H](C)NC(=O)C2CCN(S(=O)(=O)c3ccccc3)CC2)c1,-3,-1%,?,27µM*,-20%,0%
Cc1nn(-c2ccccc2)c2nc(=O)n(-c3ccccc3)cc12,0,2%,?,3µM*,-2%,-4%
COc1ccc(-c2nnc(OCc3nc4ccccc4n3C)c3ccccc23)cc1,0,-4%,?,19µM*,-8%,4%
CCCCNc1cc(NC2CCCCC2)c2c3c(onc13)-c1ccccc1C2=O,.,.,?,.,-17%,.
CN(C)c1ccc(/C=C2\CCC/C(=C\c3ccccc3)C2=O)cc1,1,-2%,-6%,-11%,32µM*,4%
CC(C)c1cc(Cn2c3ccccc3c(=O)n2C(C)Cn2cc(COc3ccccc3)nn2)on1 (centres undefined),.,.,.,0%,.,.
CCOC(=O)c1sc(N)c(C(=O)OC)c1C,3,-3%,-1%,-7%,-4%,0%
CCCNC(=O)c1ccc2c(c1)nc(C)n2-c1cccc(C)c1,2,1%,-2%,-11%,-2%,3%
CC(=O)c1cccc(NC(=O)C2C3C=CC(C3=C(c3ccccc3)c3ccccc3)C2C(=O)O)c1 (centres undefined),8,4%,-15%,34µM*,-8%,2%
CCn1c2ccccc2c2cc(CNCc3ccc(OC)cc3OC)ccc21,-2,0%,-12%,4%,-18%,-3%
CCc1ccc(OCC(=O)Nc2ccc(-c3nc4ncccc4o3)cc2)cc1,.,.,-13%,.,-17%,.
O=C1NC(=O)/C(=C/c2ccc(N3CCOCC3)o2)N1,-30,4%,79µM*,1%,-2%,4%
CCCCNC(=S)N(C)/N=C/c1ccc(OCC(=O)Nc2c(C)cc(C)cc2C)c(OC)c1,-1,-1%,49%,-23%,0%,-1%
COc1cnc(-c2ccccn2)nc1NC(C)C,-36*,1%,-11%,-8%,-15%,2%
O=C(Nc1ccnn1C1CCN(Cc2cccc(OCCO)c2)CC1)C1CCOC1 (centres undefined),.,-5%,10%,-3%,-2%,-3%
CO[C@H]1/C=C/O[C@@]2(C)Oc3c(C)c(O)c4c(O)c(c5c(c4c3C2=O)NC2(CCN(CC(C)C)CC2)N=5)=NC(=O)/C(C)=C\C=C\[C@H](C)[C@H](O)[C@@H](C)[C@@H](O)[C@@H](C)[C@H](OC(C)=O)[C@@H]1C,.,.,40µM*!,-8%,?,.
CCOc1cc(C=O)ccc1OCCSc1ccc(C)cc1,-3,-3%,-1%,-9%,-12%,-2%
O=C(CCCN1C(=O)c2ccccc2C1=O)Nc1nncs1,-1,-1%,13%,-2%,-17%,5%
Cc1ccc(-n2c3nc(=O)[nH]c(=O)c-3cc3cc([N+](=O)[O-])ccc32)cc1C,-29,-15%,?,8.4µM*,?,1%
Cc1cc[n+](-c2nc3ccccc3nc2C(=C=[N-])C#N)cc1,-41*,4%,0%,-9%,-10%,-10%
SMILES,FBPA coupling cs,GALK inh,VDR inhibitor,PLK1 PBD inh,USP1-UAF1 inh,USP2a block
NC(=O)C1=C(c2ccccc2)c2ccccc2C1=O,.,.,40µM*,4.2µM*,-14%,.
CCC(=O)C1=C(c2ccc(Cl)cc2)N(C(=O)CC)n2c(C)nnc2S1,.,.,-8%,.,?,.
Cc1nnc(NC(=O)C2COc3ccccc3O2)s1 (centres undefined),2,7%,-14%,21µM*,-5%,0%
CCC(=O)N1CCc2cc(-c3csc(NC(=O)c4ccco4)n3)ccc21,-3,16%,16%,-5%,-8%,-2%
COc1ccc(OC)c(CCNC(=O)C(C)n2nc(C)c3c(C)n(-c4ccccc4)nc3c2=O)c1 (centres undefined),.,-8%,-26%,27µM*,-22%,6%
CC(C)c1nnc(NC(=O)C2c3ccccc3Oc3ccccc32)s1,0,-3%,-2%,?,-23%,0%
CC1=C/C(=N\OS(=O)(=O)c2ccccc2)C(C(C)C)=CC1=O,-70*,1%,?,-15%,-19%,1%
CCCc1nc2c(s1)CCc1onc(-c3ccc(Br)cc3)c1-2,.,.,?,15µM*,-2%,.
O=C(CC(=O)N/N=C/c1ccccc1)NCc1ccccc1,-40*,-2%,8%,1%,-30%,3%
O=C(NCCCc1ccccn1)C1CCC(=O)N(Cc2cccc(F)c2)C1 (centres undefined),.,-2%,-2%,-13%,-7%,0%
COc1ccc(Cl)cc1NC(=O)CSc1nnc(CNC(=O)c2ccco2)o1,-1,4%,-6%,-6%,-1%,1%
CCn1c(=O)cc(OCC(=O)N2CCN(c3ccccc3OC)CC2)c2ccccc21,.,.,1%,.,-22%,.
CCOc1ccc(/C=C/C(=O)Nc2sc3c(c2C(=O)OC)CCCC3)cc1,.,.,13%,.,-18%,.
C=CCn1c(SCC(=O)OC)nc2sc3c(c2c1=O)CCN(C)C3,-5,1%,.,.,.,0%
Cc1cc(=O)[nH]c(-n2[nH]c(C)cc2=O)n1,-2,-1%,-3%,-5%,8%,0%
C/C(=N/Nc1ccc(C(=O)O)cc1)c1ccc2c(c1)Nc1ccccc1S2,.,.,-9%,30µM*,-5%,.
O=C1/C(=C/C=C/c2ccco2)SC(=S)N1NS(=O)(=O)c1ccccc1,-5,.,-19%,11µM*,?,?
Cc1ccsc1CN(C(=O)c1oc2ccc(F)cc2c1C)C1CCS(=O)(=O)C1 (centres undefined),.,.,21%,.,?,.
COc1cccc(C(c2c(C)[nH]n(-c3ccccc3)c2=O)c2c(C)[nH]n(-c3ccccc3)c2=O)c1O,.,-4%,?,21µM*,-22%,0%
Cc1ccc(Sc2cnc(N)nc2C)cc1,0,0%,-15%,27µM*,-1%,2%
S=c1[nH]nc(-c2ccccn2)n1/N=C/c1cccc2ccccc12,-9,-3%,-5%,27µM*,-14%,2%
